53 molecules from ChEMBL document CHEMBL4513216, “Probing the Open Global Health Chemical Diversity Library for Multistage-Active Starting Points for Next-Generation Antimalarials” (ACS Infect Dis, 2020) can be followed below.

Screen size: about 69,000 compounds; about 8,600 (12%) showed an effect of 50% or more. Only a selection was taken, and strong results are over-represented in it overall.

This assay deals with Plasmodium berghei. In words: Screen against P. berghei liver stage (PbLuc), transformed with Luciferase, at 10uM. The format is functional, HepG2. As to conditions: tested at 10 uM.
Take `CN(C(=O)c1ccc(C#N)cc1)C1CCN(c2ccccn2)CC1`: the INHIBITION is -39.5%. On to `CS(=O)(=O)N1C[C@@H]2C[C@H](C(=O)N3CCOCC3)[C@H](C1)O2`, for which the INHIBITION turned out to be 0.112%. Regarding `Cc1nc(NCc2ccco2)nc2c1COCC21CCNC1` (stereo not drawn), the INHIBITION turned out to be 55.5%. Then `Cc1nn(C)c(Cl)c1C1CCCN1C(=O)c1ccc(O)nc1` (stereo not drawn), with 48.1%; and `CC(C)COCC(NC(=O)c1cc[nH]n1)c1ccco1` (stereo not drawn), with 53.8%; and `Cc1ccsc1C(=O)NCc1ccnc(OCC(F)(F)F)c1`, with 39.5%.

`Cc1ccc(NC2CCN(C(=O)CCc3c(C)noc3C)CC2)nn1`: the INHIBITION came out at 7.12%.

Turning to `CCn1nc2c(cc1=O)CN(Cc1nc(N)c3ccccc3n1)CC2`, the INHIBITION was 15.8%.

As to `C[C@@H]1CN(c2nc(N)nc3c2CCC3)C[C@]1(C)O`, the INHIBITION was found to be 8.53%. On to `COc1ccc2c(c1)CCCN(C(=O)NCC1CCCO1)C2` (stereo not drawn), for which the INHIBITION turned out to be 37.4%. As to `CCc1nc(-c2cncnc2C2CCNC2)no1` (stereo not drawn), the INHIBITION is on record as 3.6%.

As for `CN(Cc1ncc[nH]1)CC(c1cccs1)N1CCOCC1` (stereo not drawn), the INHIBITION stood at 12.8%.

As to `Cc1nc(C(C)NC(=O)c2cn(C/C=C/c3ccccc3)nn2)n[nH]1` (stereo not drawn), the INHIBITION is 29.1%. As to `Cc1ccnc(OC[C@]23COC[C@H]2CN(C(=O)c2cnccn2)C3)n1`, the INHIBITION is recorded as 32.2%. Regarding `Cc1noc(CN(C)CC(c2cccs2)N2CCOCC2)n1` (stereo not drawn), the INHIBITION is 35.9%. To `Cc1nc(CN2CCCC(Nc3ncnc4ccsc34)C2)no1` (stereo not drawn) belongs 79.1%. For the molecule `Cc1cc(NC(=O)c2ccc(F)cc2F)n(C)n1`, the INHIBITION is given as 29.3%. In the case of `CN1CCN(Cc2cccnc2)C(=O)C12CCN(C1CCOC1)CC2` (stereo not drawn), the INHIBITION is on record as 40.3%. In the case of `Cc1n[nH]c(C2CN(CC(=O)NCc3cccs3)CCO2)n1` (stereo not drawn), the INHIBITION is 8.9%. In the case of `CCc1nccn1CC(=O)N1CCN(C2CCc3ccccc3C2)CC1` (stereo not drawn), the INHIBITION came to 57.9%. Turning to `Cc1ccc(C)c(N2CCN(CC3(O)CCNC3)CC2)c1` (stereo not drawn), the INHIBITION was 50.5%. For `CNc1cc(C)nc(C2COCCN2Cc2csc(C)n2)n1` (stereo not drawn), the INHIBITION is 53.6%. Take `COc1ccc(CN2C[C@H]3CC[C@@H](C2)N(Cc2snnc2C)C3)cc1`: the INHIBITION was 73.5%. For `CN(C)CCN1CCC2(CCN(C(=O)c3cccnc3)CC2)C1=O`, the INHIBITION stood at -23.3%. Turning to `Cc1ncc(C(=O)NC2CCc3nccn3C2)c(C(C)C)n1` (stereo not drawn), the INHIBITION is recorded as 11.6%.

Regarding `O=C(c1cnc(-c2cccnc2)nc1)N1CCSCC1`, the INHIBITION came to 51.9%. Then `COc1ccc(/C=C/CN2C[C@@H]3CC[C@H]2CN(S(=O)(=O)N(C)C)C3)cc1`, with 38.6%. As for `Fc1cccc(CN2CCC(c3noc(-c4ccncc4)n3)CC2)c1F`, the INHIBITION is given as 28.5%. As to `COc1ccc(-c2nc(CNC3CCc4nc(C)nn4C3)no2)cc1` (stereo not drawn), the INHIBITION is 56.6%.

Turning to `COC(=O)c1cccn1C1CCN(CCN2C(=O)CCC2=O)CC1`, the INHIBITION is on record as 1.75%. To `CC1=N[C@@]2(CC[C@@H]3CN(Cc4ccccc4)C[C@@H]32)C(=O)N1CC1CC1` belongs -13.4%.

Regarding `Cn1ccnc1C(=O)N1CCOC(Cc2ccc(Cl)cc2)C1` (stereo not drawn), the INHIBITION is recorded as 47.2%. Then `CC(C)c1noc(CN2CCN(C(=O)c3ccncc3F)CC2)n1`, with -29.1%; and `O=C(CC1CC1)N[C@@H]1CN(Cc2ccoc2)C[C@@H]2CCCO[C@@H]21`, with 3.25%. On to `CC(C)NC(=O)CC1CC2(CCN(S(C)(=O)=O)CC2)c2ccccc21` (stereo not drawn), for which the INHIBITION is listed as 18.5%. To `CC(C)N1CCC(C(=O)N2CCc3c(nc(CC4CC4)[nH]c3=O)C2)CC1` belongs 53.8%; to `Cc1ccc2oc(C(=O)N3CCCC(n4cccn4)C3)cc2n1` (stereo not drawn), -32.55%. On to `CN1CCOC[C@H]1c1nc(-c2cccc(F)c2)c[nH]1`, for which the INHIBITION was 9.51%. For `CN(C)C(=O)Cn1cc(C(=O)NCCc2cccc(Cl)c2Cl)nn1`, the INHIBITION is -8.4%. Consider `CCn1cc(S(=O)(=O)NCC(c2ccccc2)N2CCOCC2)c(C)n1` (stereo not drawn), for which the INHIBITION is listed as 8.335%. Then `Cc1cc(-c2cnn(CCNC(=O)c3cccnc3)c2C2CC2)on1`, with 38.7%. To `CC(=O)c1cccc(OCCCC(=O)N(C)Cc2ccccn2)c1` belongs 3.47%.

On to `CN(C)C(CNc1c(NCc2ccco2)c(=O)c1=O)c1ccccc1` (stereo not drawn), for which the INHIBITION is 4.48%.

For the molecule `O=C(NCc1ccc(-n2cncn2)nc1)c1cc(Cl)ccn1`, the INHIBITION is 45%. Consider `Cc1ccc(S(=O)(=O)N2CCC(c3n[nH]cc3C)C2)cc1` (stereo not drawn), for which the INHIBITION stood at 32.8%. With `CN(CC(=O)NC(C)(C)C)Cc1cccc2c1OCCO2`, the INHIBITION came out at 65%. Turning to `O=C(CN1CC(c2nc(-c3cccs3)no2)C1)NCC1CCCO1` (stereo not drawn), the INHIBITION is 32.1%. In the case of `Cc1ccc(-n2nc(C)c3c(C)cc(OCC(=O)NC(C)C)nc32)cc1`, the INHIBITION is 2.55%. For `NC(=O)C1CCN(C(=O)CCn2ccc3ccc(F)cc32)CC1`, the INHIBITION stood at 33%.

As for `CC(C)(C)c1n[nH]c(C2CN(C(=O)C3=COCCC3)CCO2)n1` (stereo not drawn), the INHIBITION was determined as 40.2%. As to `c1ccc(NCc2cn3c(n2)CNCC3)nc1`, the INHIBITION was determined as 42.6%. Consider `CN(Cc1ccco1)Cc1ccccc1CNC(=O)c1cc[nH]n1`, for which the INHIBITION is 30.1%. For the molecule `COC(=O)CCN1CCC(C(=O)c2cc(F)ccc2F)CC1`, the INHIBITION was found to be 46.9%.
